Screening data deposited in PubChem BioAssay by Broad Institute.
Only a sample is shown.
aSyn 5UTR act – Activators via SNCA 5'UTR binding, MLPCN | 7.1% of 300,000 active | activity score, % (tested at 7.5 µM), hits read low | alpha-synuclein 5'UTR reporter, activators screen; in the data active means activity score below about -60%
Large screens that a line does not name were inactive.

Cc1ccc(NC2=C(Cl)C(=O)N(C3CCCCC3)C2=O)cc1	aSyn 5UTR act -124
O=C(NCCc1cccc(Cl)c1)c1cccs1	aSyn 5UTR act -115.2
CCn1nc(C(=O)OCC(=O)Nc2nc(-c3ccc(OC)cc3)cs2)c2ccccc2c1=O	aSyn 5UTR act -116
Cc1ccc(Nc2nc(CSc3nnc(-c4ccc(F)cc4)n3C)cs2)cc1	aSyn 5UTR act -144.0
c1ccc2cc(-c3cc4ccccn4c3)ccc2c1	aSyn 5UTR act -98
O=c1c(-c2cnn(-c3ccccc3)c2)coc2cc(O)ccc12	aSyn 5UTR act -156
O=C(O)c1ccc(NC(=S)NC(=O)c2ccc3ccccc3c2)cc1	aSyn 5UTR act -64
Cc1sc(NC(=O)c2ccccc2)c(C#N)c1-c1ccccc1	aSyn 5UTR act -141
C=CCn1cc(/C=N/Nc2nc3ccccc3[nH]2)c2ccccc21	aSyn 5UTR act -195
O=C(CCc1ccccc1)c1ccc2c(c1)OCCCO2	aSyn 5UTR act -190.0
O=c1[nH]c(N/N=C/c2ccc(O)cc2)nc2ccccc12	aSyn 5UTR act -158
C/C(=N\N1C(=O)c2ccccc2NC1c1ccco1)c1ccccc1O (centres undefined)	none
O=C1CN(C(=S)NC(=O)c2ccc(-c3ccccc3)cc2)CCN1	aSyn 5UTR act -79
CCN(CC)c1ccc(/C=N/NC(=O)c2ccc(Br)o2)cc1	aSyn 5UTR act -160
CC(C)(C)N=Cc1cc(-c2ccccc2)sc1O	aSyn 5UTR act -162
CCc1ccc(NC(=O)CSc2ccccn2)cc1	aSyn 5UTR act -74.0
CSC1=NNC(c2ccc(C(C)(C)C)cc2)=NN1	aSyn 5UTR act -106
COc1ccc(-c2cn(-c3ccccc3)c(=S)[nH]2)cc1OC	aSyn 5UTR act -100
Cc1ccc(/C=C(\C#N)C(=O)Nc2ccccn2)o1	aSyn 5UTR act -163.5
c1ccc2c(c1)CSc1ccccc1N2	none
COc1ccc2c(c1)C(C)=CC(C)(C)N2S(=O)(=O)c1ccc(Br)cc1	aSyn 5UTR act -86
CS/C(N)=N/N=C/c1cc(C)ccc1O	aSyn 5UTR act -93.9
COc1ccc(OS(=O)(=O)Cc2ccccc2)cc1	aSyn 5UTR act -103.5
CCOc1ccc2oc(C(=O)Nc3cc(C)ccn3)c(C)c2c1	aSyn 5UTR act -67.5
CN(C)CCCNC(=O)c1ccc(-c2nc(-c3ccc(Cl)cc3)cs2)cc1	none
CCC(=O)Nc1cccc(NC(=S)NC(=O)c2ccc(C)cc2)c1	aSyn 5UTR act -156
O=C(Nc1ccc2ncccc2c1)c1cc(Cl)ccc1Cl	aSyn 5UTR act -80
O=C(N/N=C1\CCCc2ccccc21)c1ccccc1Cl	aSyn 5UTR act -132.5
COc1ccc(C2NC(=S)NC3=C2CCCC3=C2SCCS2)cc1 (centres undefined)	aSyn 5UTR act active
CCn1c(SCC(=O)Nc2ccc(C(C)=O)cc2)nc2ccccc21	aSyn 5UTR act -70
Cc1cccc(NC(=O)c2ccc(N3CCCCC3)c([N+](=O)[O-])c2)n1	aSyn 5UTR act -157
CS(=O)(=O)N1N=C(c2ccc(Br)cc2)CC1c1ccc2c(c1)OCO2 (centres undefined)	aSyn 5UTR act -322
Cc1ccc(C(=O)c2cc([N+](=O)[O-])ccc2N2CCOCC2)c(C)c1	none
O=C(Nc1ccc(Br)cc1)N1CCc2ccccc2C1	aSyn 5UTR act -161.2
O=C(Nc1ccc(-n2cc(Cl)cn2)cc1)c1ccncc1	aSyn 5UTR act -92
Cc1nc(-c2ccc(Cl)cc2)sc1C(=O)O	aSyn 5UTR act -101
O=C(Cc1ccccc1[N+](=O)[O-])OCC(=O)c1c[nH]c2ccccc12	aSyn 5UTR act -69.3
c1ccc(-c2noc(COc3ccc4c(c3)OCO4)n2)cc1	aSyn 5UTR act -192
Cc1cccc(OCC(=O)NC(C)C(=O)N/N=C/c2c(OCc3ccccc3)ccc3ccccc23)c1 (centres undefined)	aSyn 5UTR act -138
CC1(C)Cc2c(sc(NC(=O)c3ccco3)c2C(=O)O)CO1	aSyn 5UTR act -81
Oc1ccc(/C=N/Nc2nccnc2Cl)c(O)c1	none
O=C(NCCc1ccccc1)c1n[nH]c2ccccc12	aSyn 5UTR act -144
O=C(NC(=S)Nc1ccc(Br)cn1)c1cccs1	aSyn 5UTR act -172.5
O=C(Nc1nnc(-c2cccc(F)c2)s1)Nc1ccccc1F	aSyn 5UTR act -98
NC(=O)COc1ccc2cc(-c3ccccc3)c(=O)oc2c1	aSyn 5UTR act -87
Cc1ccc(C(=O)NCCn2cc(SCC(=O)Nc3cc(C)on3)c3ccccc32)cc1	aSyn 5UTR act -78
CC(C)c1c(O)cc(-c2ccncc2)n(-c2ccc(Cl)cc2)c1=O	none
C/C(=N\NC(=O)c1ccoc1C)c1ccc(Br)s1	aSyn 5UTR act -65
COc1cccc(/C=N/Nc2nnc3c(n2)[nH]c2ccccc23)c1OC	aSyn 5UTR act -84
O=C(CSc1ccccc1)Nc1ccc2c(c1)OCO2	aSyn 5UTR act -125.0
Cc1cc(N2CCCCCC2)nc2ccc(F)cc12	aSyn 5UTR act -64
Fc1ccc(NC(=S)Nc2nccs2)cc1	aSyn 5UTR act -128
Cc1ccc2nc(NNC(=O)c3ccc(S(=O)(=O)N4CCc5ccccc5C4)cc3)sc2c1	none
COc1cccc2cc(-c3nc(-c4cccs4)cs3)c(=O)oc12	aSyn 5UTR act -174
Cc1ccccc1Cn1nnc(-c2cccc(C(=O)O)c2)n1	aSyn 5UTR act -79
CCn1c(O)c(C=NC2CCCC(C)C2C)sc1=S (centres undefined)	aSyn 5UTR act -133
O=C(N/N=C/c1cc2c(cc1Cl)OCO2)c1ccccn1	aSyn 5UTR act -92
CCOc1ccc(Nc2nc3cc(S(=O)(=O)N(CC)CC)ccc3o2)cc1	none
CC(C)c1ccc(NC(=O)CSc2ncccc2C(=O)Oc2cccc([N+](=O)[O-])c2)cc1	aSyn 5UTR act -115.0
CN(Cc1ccccc1)S(=O)(=O)c1ccc(C(=O)Nc2nnc(C3CC3)o2)cc1	none
COc1ccc(-c2noc(C3CCCN(C(=O)c4ccccc4)C3)n2)cc1 (centres undefined)	aSyn 5UTR act -75.9
CCO[C@H]1OC(C(=O)NCc2nc3ccccc3[nH]2)=C[C@@H](C2CC2)[C@@H]1CCCO	none
Cc1cc(NO)nc(-c2ccc(Br)cc2)n1	aSyn 5UTR act -277.5
COC(=O)Oc1ccc(/C=C/C(=O)OC(C)C)cc1OC(=O)OC	aSyn 5UTR act -127.3
O=C(Nc1ccc2oc(-c3cccnc3)nc2c1)c1ccc(Br)o1	aSyn 5UTR act -113
Cc1ccccc1-c1nnc(SCc2ccccc2F)o1	aSyn 5UTR act -149
COc1ccccc1C1CC(=O)Nc2cc(C)c(C)cc21 (centres undefined)	none
COc1ccc(-c2cc(C(=O)NCc3cccs3)no2)cc1	aSyn 5UTR act -170
Cc1ccc(SCc2cn3cc(Cl)ccc3n2)cc1	aSyn 5UTR act -135.9
COc1ccc(NC(=O)c2ccccc2NC(=O)CSc2ccc(Cl)cc2)cc1	aSyn 5UTR act -67.3
Oc1ccc(-c2nc3ccccc3s2)c(O)c1	aSyn 5UTR act -145
Nc1cnnc(N/N=C\c2ccccc2)c1Cl	aSyn 5UTR act -92
CN(C)c1ccc(Nc2nc(N)c3ccccc3n2)cc1	none
CCCCN1C(=O)CC(Nc2ccc(CC)cc2)C1=O (centres undefined)	aSyn 5UTR act -125
Cn1c(CCNC(=O)c2ccco2)nc2cc(NC(=O)c3ccccc3)ccc21	aSyn 5UTR act -91.1
Cc1ccc2nsnc2c1NC(=S)NC(=O)c1ccco1	aSyn 5UTR act -94
COc1cc(/C=C/[N+](=O)[O-])ccc1OC(=O)c1cc2ccccc2oc1=O	aSyn 5UTR act -102.4
CCOc1ccc(-c2cc(CCCC(=O)NCCCOC)no2)cc1	none
Cc1cccc(-c2nc(=S)c3c(o2)CCCC3)c1	aSyn 5UTR act -133
O=C(Nc1cccc(F)c1)c1ccc2ncsc2c1	aSyn 5UTR act -204
CC1CCN(Cc2c(C(=O)N/N=C/c3cc(Br)ccc3O)nnn2-c2nonc2N)CC1	none
